Dicer inh: inhibitors of human Dicer processing of pre-microRNA; Q9UPY3; cat-ELCCA pre-miR-21 Dicer processing, chemiluminescence; stronger effect = higher value; z-score at 25 µM; actives 6% (n = 47,000); in the data active = z-score above about 3, passing the limit was not always enough;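 note: plate controls were vehicle for no effect and no enzyme for full effect; higher signal means more uncleaved substrate so more Dicer inhibition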
Active calls of the source: *. Many of the other results were omitted from the sample, so hits are more common in it than they were.

SMILES	Dicer inh
Clc1cccc(Nc2nnns2)c1Cl	1.4
CCOC(=O)C1=C(c2ccccc2)Nc2nc3ccccc3n2C1c1ccccc1 (configuration not stated)	-0.84
COCCOC(=O)C1=C(C)NC2=C(C(=O)CC(c3cccs3)C2)C1c1cccs1 (configuration not stated)	0.82
Cc1cc(Nc2ccccc2C)c2cccc(C)c2n1	-1.1
CC1=CC(C)(C)N(C(=O)Nc2ccc(C)cc2)c2ccc(C)cc21	-0.67
O=C(CSc1nc2ccccc2nc1N1CCOCC1)NCc1ccco1	3.4*
c1cncc(Nc2nnc(-c3cccc4ccccc34)o2)c1	0.67
CC1=CC(C)(C)N(C(=O)CSc2nncn2C)c2ccccc21	0.89
CCOC(=O)c1nnn2c1nc(N1CCN(C)CC1)c1ccccc12	-0.68
O=C1CC(c2cccc3ccccc23)Sc2nc(-c3ccccc3)nn21 (configuration not stated)	4.4*
CCCC12CN(C(=O)CC(C)C)CC(CCC)(CN(C(=O)CC(C)C)C1)C2=O	1
Cc1cc(C(=O)NCc2cc3ccccc3s2)nn1C	0.48
CC(c1ccccc1)n1c(C2CC(=O)N(c3ccccc3)C2)nc2ccccc21 (configuration not stated)	4.7*
CC(C)c1nnc(NC(=O)CSc2nnc3c4ccccc4n(C)c3n2)s1	-0.3
N/C(=N/S(=O)(=O)c1cc(C(F)(F)F)cc(C(F)(F)F)c1)c1ccc(Cl)cc1	1.9
Cn1c(=O)c2c(nc(N3CCOCC3)n2Cc2ccc(Cl)cc2)n(C)c1=O	-0.46
O=C(O)CCC1=NN2C=Nc3sc4c(c3C2NC1=O)CCCC4 (configuration not stated)	3.3*
O=C1c2cccc3cccc(c23)C(=O)N1Nc1ccccc1	0.66
Cn1c(=O)c2c(ncn2CC(=O)Nc2ccc3c(c2)OCCO3)n(C)c1=O	0.53
O=C(OCCN1CCN(C2=NS(=O)(=O)c3ccccc32)CC1)c1cccc2ccccc12	3.2*
S=c1[nH]nc(Cn2nnc3ccccc32)o1	-1.4
Cc1cc([N+](=O)[O-])ccc1S(=O)(=O)NNC(=O)COc1ccc(C)c2c1CCC2	-1.2
O=C(c1ccccc1)n1ccc(-c2cccs2)n1	-3.1
COc1ccc(/C(C#N)=C/c2cn[nH]c2)cc1	-0.82
Cc1cc(C)nc(Sc2ccccc2)n1	-1.6
SMILES	Dicer inh
CCN(CC)C(=O)c1cc2sccc2s1	3.1*
COC(=O)c1cc(OC)c(OC)cc1NC(=O)N1c2ccccc2Sc2ccccc21	1.2
CC(C)S(=O)(=O)c1csc(NC(=O)Nc2ccccc2Cl)c1Cl	3.8*
Cc1ccc(CSc2nnc3c(n2)[nH]c2ccccc23)cc1	1.2
COCCOC(=O)c1cnc(Nc2nc3ccccc3o2)nc1C	-0.98
O=C(NCc1cccnc1)c1nn2c(c1Cl)NC(c1ccccc1)CC2C(F)(F)F (configuration not stated)	-1.8
CSc1ccc(OCOc2ccc(SC)cc2)cc1	-1.1
CCOc1cc(C2Nc3c(C)cc(C)cc3-c3cc(C)nn32)ccc1O (configuration not stated)	0.34
Cc1onc(-c2c(Cl)cccc2Cl)c1NC(=O)OCc1c(F)cccc1Cl	4*
COc1c(C(=O)Nc2cc(Cl)c(Cl)cc2Cl)csc1Cl	0.08
COC(=O)/C(C#N)=C/c1[nH]c(C)cc1C	-0.19
Cn1c(=O)n(C)c2cc(C3C(C#N)=C(N)Oc4c3ccc3ccccc43)ccc21 (configuration not stated)	-1.3
CSC(=NCCc1ccc(Cl)cc1)NC(=O)c1c(Cl)cccc1Cl	-0.84
CCS(=O)(=O)N1CCN(c2nc(-c3ccccc3)ns2)CC1	-0.23
O=C(C1CC1)N1CCc2ccccc21	3.3*
CN1CCc2c(sc3c2C(=O)NC(c2ccc(OCc4ccccc4)cc2)N3)C1 (configuration not stated)	-1.4
Cc1ccc(-c2nnc(-c3cccs3)o2)cc1	2.9
O=c1ccccn1CCOc1ccc(Cl)cc1	1
CSC/C(N)=N/S(=O)(=O)c1ccc(Cl)cc1	0.22
O=C(C1CCCCC1)N(c1ccc2oc(=O)sc2c1)S(=O)(=O)c1cccs1	3.7*
COc1ccc(C2C(C#N)=C(N)Oc3cc(O)ccc32)cc1C (configuration not stated)	-0.6
CC(=O)OCC1=C(C(=O)O)N2C(=O)[C@@H](NC(=O)Cc3cccs3)[C@H]2SC1	2.6
O=C1c2cc(S(=O)(=O)N3CCCCC3)ccc2-c2ccc(S(=O)(=O)N3CCCCC3)cc21	-0.71
Clc1ccc(N2CCC(c3ccncc3)CC2)nn1	-0.16
CCOC(=O)c1nnn(-c2nonc2N)c1CN(C)c1ccccc1	-0.22
SMILES	Dicer inh
CCCCCCCSc1nnc(-c2ccccc2N)c(=O)[nH]1	1.1
CCOC(=O)CCn1cnc2c1c(=O)n(C)c(=O)n2C	5.2
O=C(O)c1cccc2cccc(Br)c12	0.37
COc1cc(OC)c(NC(=O)CSc2nccn2C)cc1Cl	1.9
O=C(O)CCC(=O)N1CCCc2ccccc21	2.3
CN(C)/C=C(\C#N)C(=O)NCc1ccc(F)cc1F	0.25
COc1ccc(C(=O)c2ccccc2O)c(O)c1	6.3
Cc1ccc(-c2nnc3c4cnn(-c5ccccc5)c4ncn23)cc1	0.47

Screening results as filed in PubChem.
